BoNT-A LC inh2 = BoNT A light chain protease inhibition. multiplex microsphere protease substrate cleavage, flow cytometry. inhibition, % at 10 µM. 360,000 tested, 0.17% active
Bead autofluor = counter-screen for toxin protease inhibitors: compound fluorescence | AID 624483 | fluorescence intensity (test concentration not listed) | compound autofluorescence counterscreen, microsphere flow cytometry; active compounds read high | 360,000 tested, 3.1% active; in the data active means fluorescence intensity above about 16000; inconclusive means no clear call, values can overlap the other calls
Anthrax LF inh2 = anthrax lethal factor protease inhibition; inhibition, % at 10 µM; multiplex microsphere protease cleavage assay, LF; 360,000 tested, 0.12% active; P15917
PriA SSB inh = blocks PriA binding to SSB C-terminal tail; inhibition, % at 33 µM; 430,000 tested, 0.6% active; AlphaScreen SSBct-PriA binding, biotinylated peptide; AID 1272365; in the data active means inhibition mostly above about 37%, no sharp cut-off; inactive means mostly below about 20%
BoNT F protease = BoNT F light chain protease inhibition. Multiplex microsphere protease cleavage assay, flow cytometry. inhibition, % at 10 µM. 360,000 tested, 0.22% active. AID 588497; in the data active means inhibition above about 35%, passing the limit was not always enough; inconclusive means no clear call, values can overlap the other calls
Hits are given with their value; n = inactive; u = inconclusive; x = not tested or not shown. Hits are enriched below; roughly 3.1% of the tested compounds scored in any of these assays. Unless noted, no stated cut-off is given here; in the data, active means inhibition above about 30%; inconclusive means no clear call, values can overlap the other calls; inactive means below that.

SMILES	BoNT-A LC inh2	Bead autofluor	Anthrax LF inh2	PriA SSB inh	BoNT F protease
CCc1cc(-c2n[nH]c(=S)n2C(C)c2ccccc2)cs1 (configuration not stated)	n	21656	n	n	n
N#Cc1ccc(CSc2nnc(-c3ccccc3)n2Cc2ccco2)cc1	u	24109	n	n	n
CCn1c(COc2cccc(OC)c2)nnc1SCC(=O)Nc1ccccc1C(=O)OC	u	19252	n	n	n
O=C(Oc1ccc(Br)cc1)C1CCN(C2=NS(=O)(=O)c3ccccc32)CC1	n	u	n	n	n
COCC(=O)Nc1nc(-c2ccc([N+](=O)[O-])cc2)cs1	n	n	n	n	n
COc1ccc(C)cc1NC(=O)CSc1ccc(-c2ccccn2)nn1	n	u	n	52	n
CCn1nc(C)c(/C=N/NC(=O)c2nc3nc(C)cc(C)n3n2)c1C	n	n	34	n	u
CCCn1c(=S)[nH]c2cc(C(=O)N3CCN(C(=O)OCC)CC3)ccc2c1=O	n	n	n	n	n
CCc1ccc(CCC(=O)Nc2nccs2)o1	n	21884	n	n	n
Nc1nc(NCc2ccccc2)nc(Nc2cccc(F)c2)c1[N+](=O)[O-]	n	22824	n	n	n
O=C(Cc1ccccc1)N1CCN(c2nc3ccc(Br)cc3s2)CC1	x	x	x	n	x

Screening results: PubChem, several laboratories
